Compound activity deposited in PubChem by National Center for Advancing Translational Sciences (NCATS).
Only some compounds are listed: those with a hit (about 10% of all), similar ones and a draw of the others.
CtBP-E1A blk: qHTS Assay for Inhibitors of the CtBP/E1A Interaction | AlphaScreen GST-E1A/His-CtBP binding, 1536-well; hits give low values | 340,000 tested, 0.49% active | activity change, % (concentration not given with the values) | CtBP / adenovirus E1A interaction (AlphaScreen); in the data active = activity change below about -65%; inconclusive = mostly about -30% to -63%
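In 5 uL wells, 23 nL compound meets equimolar GST-E1A and His-CtBP (5X stock 125 nM each) for 2 h, 37 °C. Beads (5X, 50 ug/mL) then 1 h, 37 °C, dark.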
Six1-Eya2 blk: qHTS Assay for Inhibitors of the Six1/Eya2 Interaction; 360,000 tested, 0.56% active; activity change, % (concentration not given with the values); Homeobox protein SIX1 (Homo sapiens) + Protein phosphatase EYA2 (Homo sapiens), …; AlphaScreen GST-Six1/His-Eya2 binding, biochemical; hits give low values; AID 651725, 2012; in the data active = activity change below about -65%; inconclusive = mostly about -30% to -63%
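AlphaScreen with GST-Six1 and His-Eya2 (5X mix: 250 nM and 500 nM), glutathione donor and nickel acceptor beads; buffer 50 mM Tris pH 8.0, 300 mM NaCl, 1 mM TCEP; 1 h at 37 C in the dark.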
G9a block: qHTS Assay for Inhibitors of Histone Lysine Methyltransferase G9a. G9a H3K9 monomethylation, AlphaScreen, 2 h. Histone-lysine N-methyltransferase EHMT2 (Homo sapiens), Q96KQ7. 350,000 tested, 8.8% active. Potency, µM (series often up to 102 µM), most hits filed as inhibitors; note: nearly all actives have a fitted effect of over 75% in size
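G9a (20 nM) preincubated 15 min RT with compounds, then 500 nM biotinylated H3K9 peptide and 20 uM SAM added; 2 h RT reaction. Monomethyl-H3K9 product detected by AlphaScreen with anti-H3K9me1 antibody, streptavidin donor and anti-rabbit IgG acceptor beads.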
HP1b chromo inh: HTS for Inhibitors of HP1-beta Chromodomain Interactions with Methylated Histone Tails | AlphaScreen HP1-beta / biotin-H3K9me3 peptide binding | Potency, µM (doses to about 114 µM), most hits filed as inhibitors | 390,000 tested, 0.56% active; note: nearly all actives have a fitted effect of over 70% in size
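HP1-beta protein (50 nM final) preincubated 30 min at room temperature with biotinylated H3(1-18)K9me3 peptide (50 nM) in PBS pH 7.4, 0.01% Tween-20, then compound added for 30 min. AlphaScreen streptavidin donor/nickel chelate acceptor beads (10 ug/mL final), 30 min dark, luminescence read.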
JMJD2A Tudor inh: qHTS Assay for Inhibitors of JMJD2A-Tudor Domain | AlphaScreen JMJD2A-Tudor / H3K4me3 peptide binding | AID 504339, 2011 | Lysine-specific demethylase 4A (Homo sapiens), O75164 | 390,000 tested, 4.4% active | Potency, µM (highest dose often 114 µM), actives largely listed as inhibitors; note: nearly all actives have a fitted effect of over 50% in size
Target sequence (O75164 whole entry, looked up, the tested form may be a part): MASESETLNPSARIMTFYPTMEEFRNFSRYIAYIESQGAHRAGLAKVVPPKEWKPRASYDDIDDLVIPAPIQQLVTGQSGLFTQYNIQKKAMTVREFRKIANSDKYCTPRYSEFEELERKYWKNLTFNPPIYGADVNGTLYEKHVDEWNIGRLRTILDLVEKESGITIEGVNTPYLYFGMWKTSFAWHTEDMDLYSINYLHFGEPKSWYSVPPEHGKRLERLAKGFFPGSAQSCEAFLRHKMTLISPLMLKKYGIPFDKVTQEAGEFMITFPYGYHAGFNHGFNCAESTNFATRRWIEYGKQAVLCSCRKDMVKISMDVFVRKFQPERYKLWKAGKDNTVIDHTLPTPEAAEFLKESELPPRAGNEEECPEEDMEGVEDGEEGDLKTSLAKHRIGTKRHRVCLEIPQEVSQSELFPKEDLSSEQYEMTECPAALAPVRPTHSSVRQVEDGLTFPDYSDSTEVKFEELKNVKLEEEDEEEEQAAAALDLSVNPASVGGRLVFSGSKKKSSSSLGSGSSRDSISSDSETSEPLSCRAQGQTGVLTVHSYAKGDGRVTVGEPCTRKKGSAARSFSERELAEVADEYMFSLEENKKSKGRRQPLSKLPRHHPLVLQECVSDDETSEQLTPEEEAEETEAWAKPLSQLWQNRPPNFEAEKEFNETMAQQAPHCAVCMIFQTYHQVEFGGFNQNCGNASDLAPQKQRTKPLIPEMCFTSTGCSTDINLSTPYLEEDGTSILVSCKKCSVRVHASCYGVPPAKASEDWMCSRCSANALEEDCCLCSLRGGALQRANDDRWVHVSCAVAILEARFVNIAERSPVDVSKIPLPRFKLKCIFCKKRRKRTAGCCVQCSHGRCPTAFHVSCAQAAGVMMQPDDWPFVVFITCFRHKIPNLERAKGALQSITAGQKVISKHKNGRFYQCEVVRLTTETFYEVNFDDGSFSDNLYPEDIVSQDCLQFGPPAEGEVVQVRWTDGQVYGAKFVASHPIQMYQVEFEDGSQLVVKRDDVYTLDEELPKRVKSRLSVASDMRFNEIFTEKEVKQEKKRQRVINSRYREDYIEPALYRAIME
BAZ2B inh: qHTS Assay for Inhibitors of BAZ2B; AlphaScreen BAZ2B-H3K14Ac peptide displacement; Potency, µM (doses to about 114 µM), most hits filed as inhibitors; 360,000 tested, 4.4% active; AID 504333, 2011; note: nearly all actives have a fitted effect of over 60% in size
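Inhibition is scored as reduced AlphaScreen emission. The BAZ2B/b-H3(5-23)K14Ac complex (50 nM each) in PBS pH 7.4, 0.01% Tween-20 meets compound (up to 110 uM) for 30 min at RT before bead addition.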
Numbers stand for hits; 0 = inactive; ? = inconclusive; - = no result given; ! = a repeat was not active; [ ] = another dose, or the depositor's remark. Unless noted, calls come from the whole dose curve; as a rule, active = well fitted inhibition curve with a large enough effect; inconclusive = small, poorly fitted or top-dose-only effect; inactive = no such curve, though single readings can be large or run the other way.

SMILES	CtBP-E1A blk	Six1-Eya2 blk	G9a block	HP1b chromo inh	JMJD2A Tudor inh	BAZ2B inh
Cc1ccc(-c2cc(Cc3ccccc3)c(=O)[nH]n2)cc1	0	0	0	0	0	0
S=c1[nH]nc(CSCCOc2ccccc2)o1	0	0	-	0	0	0
COCCNC(=O)C1=C(N)C(C(=O)Nc2ccc(C)c(S(=O)(=O)N3CCCCC3)c2)SC1=Nc1ccc(C)cc1C (centres undefined)	0	0	50.1µM	0	0	0
CCOC(=O)c1c(CNCCN(CC)CC)n(C)c2cc(Br)c(OC)cc12	0	0	79µM	0	0	?
O=C(Nc1ccc(C(=O)O)cc1)/C(=C\c1ccco1)NC(=O)c1ccco1	0	0	50µM	0	0	0
COc1ccc(N2CCN(C(C)C(=O)N3CCCC3)CC2)cc1 (centres undefined)	0	0	?	?	0.79µM	32µM
COc1ccc(-n2c(=O)c(C)nc3cnc(OC)nc32)cc1	-	-	0[0.501 µM]	-	-	-
COc1cc(F)c(S(=O)(=O)N2CCN(S(=O)(=O)c3cccs3)CC2)c(F)c1	-	-	-	-	0	-
O=C1c2cccnc2C(=O)N1C1CCCCC1	0	0	0	0	0	79µM
Cc1ccc(-n2c(=O)c3c(cnn3C)n(CC(=O)Nc3c(C)cccc3C)c2=O)cc1	-	-	0	0	0	0
COc1cc(C)ccc1OCCCCNCc1ccccc1	-	0	-	0	18µM	?
Cc1cc(C)cc(NS(=O)(=O)c2cc(C(=O)NCc3ccccn3)ccc2Cl)c1	0	0	0	0	0	0
O=C(NC(=S)Nc1cc(Cl)ccc1Cl)c1ccco1	0	0	-	-	-	-
CCCCc1nc(SCc2ccc([N+](=O)[O-])cc2)n[nH]1	-	0	-	0	0	0
Cc1ccccc1OC1=NS(=O)(=O)c2ccccc21	0	0	?	0	?	0
COc1ccc(NS(=O)(=O)c2ccc3c(c2)CCC(=O)N3)cc1	-	-	-	-	0	-
CCc1cc(C(=O)NNC(=S)Nc2cccc(C)c2)cs1	0	0	10µM	0	0	0
COc1ccc(/C=C/C(=O)NC(=S)N2CCN(c3ccccn3)CC2)cc1OC	?	0	-	0	0	0
CCOc1ccc(S(=O)(=O)O)c2cccnc12	-	-	0[12.7 µM]	-	-	-
O=[N+]([O-])c1ccccc1S(=O)(=O)N1CCN(c2nc(-c3ccccc3)nc3ccccc23)CC1	-	-	-	0	0	-
CCC(C)C(=O)N1c2ccccc2C(=C2SC(C(=O)OC)=C(C(=O)OC)S2)C(=S)C1(C)C (centres undefined)	-83	-80	?	?	8.9µM	8.9µM
Fc1ccc(C2=CC(c3ccc(F)cc3)n3c(nc4ccccc43)N2)cc1 (centres undefined)	-	-	17.8µM	0	0	0
O=C1c2oc3ccccc3c(=O)c2C(c2cccnc2)N1CCCN1CCOCC1 (centres undefined)	0	0	0	0	0	0
O=C(NCCCN1CCOCC1)C(=O)N/N=C/c1c2ccccc2cc2ccccc12	0	0	0	0	0	0
COc1cc(CN2CCN(Cc3ccccc3C(F)(F)F)CC2)cc(OC)c1OC	0	0	0[2.33 µM]	25µM	0.79µM	20µM
SMILES	CtBP-E1A blk	Six1-Eya2 blk	G9a block	HP1b chromo inh	JMJD2A Tudor inh	BAZ2B inh
COc1cc2c(cc1OC)C1O[C@](c3ccsc3)(C2)Oc2cc(C)n(Cc3ccccc3)c(=O)c21	-	-	0[2.33 µM]	-	-	4µM
O=C(CSc1nc2sc3c(c2c(=O)n1-c1ccccc1)CCCC3)NCc1ccco1	0	0	0	0	0	0
Cc1nc(SCC(=O)Nc2cc(Cl)ccc2[N+](=O)[O-])nc(C)c1C	?	?	?	?	?	40µM
COc1ccc(OC)c(C(c2nnnn2CC2CCCO2)N2CCN(C)CC2)c1 (centres undefined)	0	0	?	0	0	79.4µM
Cc1ccc(C(=O)CSc2nc(C)cc(C)c2C(=O)Nc2cccc(C)c2)cc1	-	-	0	0	0	0
O=C(Cn1cc(COc2ccccc2C(F)(F)F)nn1)c1ccc(O)cc1	0	0	-	0	45µM	-
Cc1ccc(S(=O)(=O)N2CCN(C(=O)N(C)C)CC2)cc1	0	0	0	0	0	0
CC(C)NC(=O)/C(=C/c1ccco1)c1ccccc1	0	0	-	0	0	0
COC1=CC(=O)OC(c2ccccc2C(F)(F)F)C1 (centres undefined)	0	0	-	-	-	-
O=C(O)C1C2C=CC(O2)C1C(=O)Nc1ccccc1C(F)(F)F (centres undefined)	0	0	3.16µM	79.4µM	79.4µM	0
CC1=C(/C=C/C(=C/C=C/C(C)=C/C(=O)O)c2ccc(C)cc2)C(C)(C)CCC1	-	-	22µM	-	-	-
COCCCNC(=S)N/N=C/c1ccc2c(c1)OCO2	-	0	0	0	0	0
Cc1ccc(-n2cc3c(c2-c2ccccc2Br)c(=O)n(C)c(=O)n3C)cc1N	-	-	?	0	?	50.1µM
Cc1ccc(S(=O)(=O)N(CCC(=O)N2CCOCC2)c2ccccc2)cc1	0	0	14µM	0	0	0
CCOc1ccc(NC(=O)Nc2cccn(Cc3ccccc3)c2=O)cc1	0	0	-	0	?	40µM
Cc1cc(O)c(N=Cc2cc3c(cc2[N+](=O)[O-])OCO3)cc1C	0	0	-	0	3.5µM	-
CCOCc1nnc(NC(=O)c2c(-c3ccccc3)noc2C)s1	0	0	31.6µM	0	0	0
COc1ccc(C(=O)Oc2c(OC)cc(C(=S)N3CCOCC3)cc2OC)cc1OC	-	0	0[0.501 µM]	?	?	0
CC1(c2ccccc2Cl)NC(=O)N(CC(=O)Nc2ccc(N3CCOCC3)cc2)C1=O (centres undefined)	0	0	-	0	0	-
Cc1ccc(S(=O)(=O)Nc2nc3ccccc3nc2N2CCN(c3ccccc3F)CC2)cc1	0	0	0	0	0	?
COc1ccc2cc(-c3[nH]ncc3CN3CCCC3c3nonc3C)ccc2c1 (centres undefined)	0	0	0	0	79µM	?
CCS(=O)(=O)N1CCN(S(=O)(=O)c2ccc(Cl)s2)CC1	0	0	15.8µM	0	0	50.1µM
Nc1c(N=Nc2ccccc2F)c(=O)[nH]n1-c1ccccc1	0	0	0	0	?	?
C[C@@H]1CCCCO[C@@H](CN(C)S(=O)(=O)c2cccs2)[C@@H](C)CN([C@H](C)CO)C(=O)c2cc(NS(=O)(=O)c3ccccc3)ccc2O1	?	0	-	-	-	-
